We go through six compounds from PubChem BioAssay (NCATS).

SMILES strings stand for the structures. Several values for one entry are separate records, joined by “and”; a condition that tells them apart may be missing. Equal entries are not always repeated. Unmarked numbers belong to inactive results. Results filed as inconclusive are left out. Activity calls are given as the source filed them. Unless noted, calls come from the whole dose curve; as a rule, active = well fitted curve in either direction with a large enough effect (not every such curve was filed as active); inconclusive = small, poorly fitted or top-dose-only effect, or another doubt; inactive = flat fitted curve, though single readings scatter.

Test [1] can be described thus: AP1 Signaling Pathway (AID 357). Note: % is set by controls: 0 for no effect and ±100 for the full control effect. Conditions: ME-180 AP-1-bla reporter, EGF-induced, beta-lactamase ratio, 5 h. An outline of the steps: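 Read-out was the 460nm/530nm emission ratio (excitation 405nm) after CCF4 loading for 2.5 hours at room temperature. Cells carried an AP-1-driven beta-lactamase reporter, were stimulated with EC50 EGF plus compound for 5 hours, and AC50 values came from titrations.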

Test [2] has as its target Cytochrome P450 1A2 (Homo sapiens) (UniProt P05177). Description: p450-cyp1a2 (AID 410; calls by dose curve; note: potency is the fitted concentration of half-maximal effect;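 for activity change, negative = inhibition: -100% = full effect of reference inhibitor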). To be noted: recombinant CYP1A2, luciferin-ME demethylation, luminescence; series mostly up to 57 µM. An outline of the steps: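 O-Demethylation of luciferin 6' methyl ether by human CYP1A2 is monitored as luciferase luminescence. Substrate sits at Km (100uM); enzyme is 20nM. Values are scaled to 57 uM furafylline as maximal inhibition.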

Test [3] in a line: NFAT Signaling Pathway (AID 444).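 Note: carbachol stimulus at about its EC50 of 1 µM final; % is set by controls: 0 for no effect and ±100 for the full control effect.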 Conditions: Jurkat NFAT-bla M1, carbachol, beta-lactamase ratio, 5 h. An outline of the steps:
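Jurkat cells carrying an NFAT-driven β-lactamase reporter and co-transfected muscarinic M1 receptor were treated with compound plus carbachol (1 uM final, an EC50 level) for 5 h at 37 °C. CCF4 loading followed for 1 h at RT; 460/530 nm ratio gave %activity.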

The nature of test [4]: Stat Signaling Pathway (AID 446).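 Note: ME-180 cervical cancer cells given 40 pM IL-6 alongside compound; SIE-controlled beta-lactamase reporter measured as 460/530 nm FRET emission ratio; % is set by controls: 0 for no effect and ±100 for the full control effect.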 Conditions: ME-180 (cervical carcinoma) SIE beta-lactamase reporter, IL-6 stimulated, 5 h; series mostly up to 17.2 µM. An outline of the steps: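 Overnight-plated ME-180 cells bearing a STAT Inducible Element beta-lactamase reporter; 5 h co-exposure to compound and 40 pM IL-6; values normalized to 300 pM IL-6 and 125 nM JAK inhibitor controls.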
In test [5] the target is Mitogen-activated protein kinase 10 (Mus musculus) (UniProt Q61831). Description: JNK3 AlphaScreen Assay (AID 530).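 Note: kinase came from lysate of stimulated human HepG2 cells; signal reports phosphorylation of biotinylated GST-cJun 1-79 at Ser73 with 10 µM ATP; % is set by controls: 0 for no effect and ±100 for the full control effect.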 To be noted: JNK3 lysate, c-Jun phosphorylation; series mostly up to 57.1 µM. An outline of the steps:
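Phosphorylation of biotinylated GST-cJun(1-79) at Ser73 is measured by AlphaScreen proximity luminescence. Enzyme is JNK3 in HepG2 lysates activated with interleukin-1beta and tumor necrosis factor alpha; ATP is 10 uM final.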

In test [6] the target is Glucocorticoid receptor (Homo sapiens) (UniProt P04150). Description: GR-GFP Redistribution (AID 450;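 active = compounds whose dose series gives a full or clear partial fitted curve of increased nuclear translocation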; note: potency is the fitted concentration of half-maximal effect). To be noted: U2OS GR-GFP nuclear translocation, laser cytometry, 2 h.
Test [7] has the same target. Description: GR-EFC Redistribution (AID 451; calls by dose curve; note: potency is the fitted concentration of half-maximal effect). To be noted: CHO-K1 GR-EFC translocation, beta-gal luminescence, 2 h. Summed up:
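CHO-K1 cells stably expressing nuclear-localized β-gal enzyme acceptor and GR fused C-terminally to the enzyme donor fragment; ligand-driven nuclear translocation restores β-gal by complementation. Compounds titrated up to 46 uM final, 2 h at 37 °C; luminescence read.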

Test [8] can be described thus: Cell Viability - Hek293 (AID 427;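 active = compounds whose dose-response curve shows a full or clear partial loss of cell viability, called from curve shape rather than a numeric limit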;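 note: potency is the fitted concentration of half-maximal effect; cells exposed to compound for 40 hours at 37 °C before reading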). Conditions: qHTS. An outline of the steps:
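AC50 values derive from Hill-modelled concentration-response of ATP-based luminescence, normalized between DMSO-only and 100 uM tamoxifen controls. Cells were exposed in complete culture medium for 40 hr at 37 °C before detection.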

Test [9] in a line: Cell Viability - SK-N-SH (AID 435; calls by dose curve;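 note: potency is the fitted concentration of half-maximal effect; compound exposure lasted 40 h at 37 °C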). Conditions: SK-N-SH neuroblastoma cell viability qHTS. An outline of the steps: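 Human neuroblastoma line, 40 h exposure at 37 °C, ATP quantified via luciferase luminescence; DMSO and 100 uM tamoxifen define 0 and 100% inhibition for AC50 fitting.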
Test [10] in a line: Cell Viability - NIH 3T3 (AID 541; active = well fitted cell-killing curve with a large enough effect;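 note: cells exposed to compound for 40 hours; plate controls were DMSO alone for no effect and tamoxifen positive control for full effect; nearly all actives have a fitted effect of over 25% in size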). Conditions: NIH 3T3 cell viability, qHTS; activity change, negative = cytotoxicity: at 92.2 µM (top of the series). An outline of the steps: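 Cells seeded at 1000/well, rested 5 hr at 37 °C, then dosed and incubated 40 hr at 37 °C. CellTiter-Glo added, 20 min room temperature, luminescence read. AC50 by Hill fit.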
Test [11] can be described thus: Cell Viability - H-4-II-E (AID 543; active = well fitted cell-killing curve with a large enough effect;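 note: potency is the fitted concentration of half-maximal effect; cells exposed to compound for 40 hours; nearly all actives have a fitted effect of over 35% in size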). To be noted: H-4-II-E rat hepatoma viability; series mostly up to 92.2 µM. An outline of the steps: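 Cells seeded at 1500 per well and rested 5 hr; compounds added; 40 hr incubation at 37 °C; CellTiter-Glo added, 20 min at room temperature; luminescence read. Hill-equation fits gave AC50.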
A short description of test [12]: Cell Viability - Mesenchymal (AID 546; active = well fitted cell-killing curve with a large enough effect;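 note: potency is the fitted concentration of half-maximal effect; cells exposed to compound for 40 hours before reading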). Conditions: mesenchymal cells viability, qHTS; activity change, negative = cytotoxicity: at 91.7 µM (top of the series). Summed up: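 In this qHTS cytotoxicity format, glomerulus-derived human mesenchymal kidney cells received compound for 40 hr, then luciferase-based ATP quantitation. Concentration-response data were fitted with the Hill equation.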

Test [13] deals with Lysosomal acid glucosylceramidase (Homo sapiens) (UniProt P04062). Description: Glucocerebrosidase-p2 (AID 348; in the data active = potency below about 10 µM; note: potency is the fitted concentration of half-maximal effect). To be noted: purified GBA, blue fluorogenic substrate, 40 min. Summed up:
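Normal human glucocerebrosidase (0.2 nM) with blue fluorogenic substrate (80 uM final) in citrate/phosphate pH 5.9 with 10mM sodium taurocholate, 0.01% tween-20; 40 min RT, NaOH/glycine stop; fluorescence Ex 365/Em 440; AC50 from a titration from 0.6 nM upwards.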

Glucocorticoid receptor (Homo sapiens), sequence (P04150 whole entry, looked up): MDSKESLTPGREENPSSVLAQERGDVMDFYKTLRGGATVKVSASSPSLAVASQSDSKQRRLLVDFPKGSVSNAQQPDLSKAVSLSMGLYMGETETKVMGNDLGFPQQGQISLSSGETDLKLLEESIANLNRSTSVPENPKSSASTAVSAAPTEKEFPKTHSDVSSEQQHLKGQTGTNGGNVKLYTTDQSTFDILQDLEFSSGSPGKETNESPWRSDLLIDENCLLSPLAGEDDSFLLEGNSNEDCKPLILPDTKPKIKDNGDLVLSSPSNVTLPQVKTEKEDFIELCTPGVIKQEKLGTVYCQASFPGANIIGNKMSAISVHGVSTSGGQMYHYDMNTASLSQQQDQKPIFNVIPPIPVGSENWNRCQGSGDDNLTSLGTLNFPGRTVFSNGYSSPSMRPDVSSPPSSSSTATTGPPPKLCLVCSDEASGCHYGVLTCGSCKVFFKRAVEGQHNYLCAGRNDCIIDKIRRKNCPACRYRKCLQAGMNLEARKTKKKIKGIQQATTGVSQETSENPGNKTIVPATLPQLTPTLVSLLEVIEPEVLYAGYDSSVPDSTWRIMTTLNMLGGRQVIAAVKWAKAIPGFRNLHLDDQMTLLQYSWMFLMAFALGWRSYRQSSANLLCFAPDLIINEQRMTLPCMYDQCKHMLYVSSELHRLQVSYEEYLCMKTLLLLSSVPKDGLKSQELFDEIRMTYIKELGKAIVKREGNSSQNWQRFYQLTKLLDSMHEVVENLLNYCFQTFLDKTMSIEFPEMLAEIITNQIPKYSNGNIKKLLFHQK
Cytochrome P450 1A2 (Homo sapiens), sequence (P05177 whole entry, looked up): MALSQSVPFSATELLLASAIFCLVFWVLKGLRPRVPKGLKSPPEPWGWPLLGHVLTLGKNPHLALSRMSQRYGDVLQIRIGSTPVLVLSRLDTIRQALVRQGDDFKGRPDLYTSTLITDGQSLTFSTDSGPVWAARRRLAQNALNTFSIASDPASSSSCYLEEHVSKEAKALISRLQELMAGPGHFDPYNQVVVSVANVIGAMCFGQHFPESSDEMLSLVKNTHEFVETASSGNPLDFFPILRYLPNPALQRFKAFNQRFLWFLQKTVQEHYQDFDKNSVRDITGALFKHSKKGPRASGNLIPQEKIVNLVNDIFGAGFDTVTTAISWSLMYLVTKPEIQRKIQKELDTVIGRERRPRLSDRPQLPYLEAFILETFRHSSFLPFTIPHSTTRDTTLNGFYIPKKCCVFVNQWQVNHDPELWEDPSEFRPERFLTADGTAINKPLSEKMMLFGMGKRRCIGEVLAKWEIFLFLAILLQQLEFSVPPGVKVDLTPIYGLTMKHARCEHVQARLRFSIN
Lysosomal acid glucosylceramidase (Homo sapiens), sequence (P04062 whole entry, looked up): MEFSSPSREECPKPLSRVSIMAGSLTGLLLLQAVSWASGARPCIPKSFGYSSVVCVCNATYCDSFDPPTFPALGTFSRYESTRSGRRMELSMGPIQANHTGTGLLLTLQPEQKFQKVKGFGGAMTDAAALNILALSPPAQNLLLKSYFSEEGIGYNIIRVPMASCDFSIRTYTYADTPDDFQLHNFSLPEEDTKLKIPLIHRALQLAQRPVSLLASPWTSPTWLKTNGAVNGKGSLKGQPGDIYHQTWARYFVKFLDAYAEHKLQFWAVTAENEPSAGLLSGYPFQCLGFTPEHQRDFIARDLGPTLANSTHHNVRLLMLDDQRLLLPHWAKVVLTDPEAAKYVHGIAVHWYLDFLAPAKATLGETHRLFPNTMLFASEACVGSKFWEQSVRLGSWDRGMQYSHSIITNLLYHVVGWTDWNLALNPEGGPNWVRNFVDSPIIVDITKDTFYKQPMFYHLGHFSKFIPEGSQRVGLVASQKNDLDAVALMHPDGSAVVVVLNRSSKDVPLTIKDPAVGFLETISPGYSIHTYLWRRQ

`CCn1cc(C(=O)O)c(=O)c2cc3c(cc21)OCO3`: the activity change, negative = inhibition in test [1] (at 17.2 µM (top of the series)) is -4.15%; in test [1] (at 38 µM (top of the series)), -1.96%; in test [3] (at 17.2 µM (top of the series)), -7.01%; in test [3] (at 38 µM (top of the series)), 7.6%. Moreover, the Potency in test [2] was 5.01 µM (active) and 2.51 µM (active). The compound was called inactive in [4]. Further, the Potency result in test [5] was “inactive”.

In the case of `CN(C)C(=O)Oc1cccc([N+](C)(C)C)c1`, the activity change, negative = inhibition was 6.9% and 1.34% and 7.06% in [1] (at 17.2 µM (top of the series)); -1.33% in test [1] (at 38 µM (top of the series)); -14.6% and 15.5% and 0.313% in [3] (at 17.2 µM (top of the series)); 13% in [3] (at 38 µM (top of the series)). Further, the Potency result in test [2] and in test [5] was “inactive” each time. The outcome in test [4] was inactive. Moreover, the Potency was > 46 µM and > 20.6 µM in test [6]; > 46 µM and > 20.6 µM in [7].

On to `CN1CCN(CC(=O)N2c3ccccc3C(=O)Nc3cccnc32)CC1`, for which the activity change, negative = inhibition in test [1] (at 17.2 µM (top of the series)) was -3.75% and 6.17%; in [1] (at 38 µM (top of the series)), 9.42%; in test [3] (at 17.2 µM (top of the series)) it was -94.8% (active). Besides, the Potency result in test [2] and in [5] was “inactive” each time. In [4], the call was inactive. The Potency in test [6] was > 46 µM and > 20.6 µM; in [7], > 46 µM and > 20.6 µM.

Regarding `CN/C(=C\[N+](=O)[O-])NCCSCc1ccc(CN(C)C)o1`, the activity change, negative = inhibition is -3.39% in [1] (at 17.2 µM (top of the series)), -6.59% in test [1] (at 38 µM (top of the series)), -7.07% in test [3] (at 17.2 µM (top of the series)) and 1.99% in [3] (at 38 µM (top of the series)). The compound was classed as inactive in [4]. The Potency in [6] was > 46 µM and > 20.6 µM; in [7], > 46 µM and > 20.6 µM. In addition, in test [5], the Potency result was “inactive”.

`Nc1nc(N)c2nc(-c3ccccc3)c(N)nc2n1`: the activity change, negative = inhibition is 16.6% and 10.9% in test [1] (at 17.2 µM (top of the series)); -2.44% in test [1] (at 38 µM (top of the series)). Further, the Potency is 18 µM (active) in test [8]; 66.1 µM (active) in test [9]; > 46 µM and > 20.6 µM in test [6]; > 46 µM and > 20.6 µM in test [7]; 0.316 µM (active) in test [11]; 25.1 µM (active) in test [12]. In [4], the compound was called inactive. Further, the Potency result in test [5] is “inactive”. The activity change, negative = cytotoxicity in [10] is -88.4% (active).

Regarding `O=C(O)CP(=O)(O)O`, the Potency in [13] was over 11.4 µM; in test [6] it was over 46 µM; in [7] it was > 46 µM and > 9.22 µM. Further, the Potency result in test [2] and in test [5] was “inactive” each time. Moreover, the activity change, negative = inhibition in [3] (at 7.69 µM (top of the series)) is -1.52%; in test [3] (at 38 µM (top of the series)) it was 3.66%. In addition, in test [4], the result was inactive.
